According to PubChem BioAssay (Tox21):
Inconclusive results are not listed. The source made the active and inactive calls. Unless noted, the call rests on the fitted dose curve.

Tests used:
[1] = Nuclear factor erythroid 2-related factor 2/antioxidant responsive element (Nrf2/ARE) small molecule agonists: qHTS cell viability counter screen in human keratinocytes (AID 1919968; active means well fitted curve in the direction sought with a large enough effect in the repeat runs; an effect the other way counts as inactive or inconclusive; further: nearly all actives have a fitted effect of over 55% in size; further: potency means the concentration at half of the fitted maximal effect)
In short: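 After a 5 h attachment period, ARE-reporter keratinocytes were dosed with compounds in DMSO and then cultured 23 h at 37 C. Cell viability came from CellTiter-Fluor signal read after a further 1 h.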

[2] = Nuclear factor erythroid 2-related factor 2/antioxidant responsive element (Nrf2/ARE) small molecule agonists: luciferase reporter gene qHTS assay in human keratinocytes (AID 1919969); further: nearly all actives have a fitted effect of over 35% in size; further: potency means the concentration at half of the fitted maximal effect
[3] = biological target: Gonadotropin-releasing hormone receptor (Homo sapiens) (UniProt P30968); assay: Human gonadotropin-releasing hormone receptor (GnRHR) small molecule agonists, calcium flux assay in GnRHR-HEK293 cells (AID 1920063); further: nearly all actives have a fitted effect of over 35% in size
In short: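 We seeded human GnRHR-expressing HEK293 cells for 18 hours, loaded them with calcium dye for an hour at 37 C, added test compounds, and recorded fluorescence intensity kinetically for three minutes.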

[4] = biological target: KiSS-1 receptor (Homo sapiens) (UniProt Q969F8); assay: Human kisspeptin (KISS1R) small molecule agonists, calcium flux assay in KISS1R-HEK293 cells (AID 1920064; active means well fitted curve in the direction sought with a large enough effect in the repeat runs; an effect the other way counts as inactive or inconclusive)
In short: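 Kinetic calcium assay, 1 s sampling over 3 min at Ex/Em 480/540, in HEK293 cells engineered with human KISS1R; compounds delivered in DMSO after 1 h dye loading.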

[5] = G protein-coupled receptor (GPCR) small molecule agonists, calcium flux assay: HEK293 wild type cell line counter screen (AID 1920065)
In short: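 Calcium-sensitive dye, loaded 1 h at 37 C into cells cultured 18 h, reports compound-evoked calcium release as fluorescence (Ex/Em 480/540), measured over 3 min. Agonist mode; 15-point titrations, triplicate.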

[6] = p53 small molecule agonists, cell-based qHTS assay with human liver microsomes (AID 1963577)
In short: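 p53RE-bla cells, 4,000/well, compound added after 5 h, with human liver microsomes 0.5 mg/mL and NADPH 0.5 mg/mL final; 16 h at 37 C, then LiveBLAzer 2 h RT, fluorescence.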

[7] = p53 small molecule agonists, cell-based qHTS assay with rat liver microsomes (AID 1963578)
In short: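 p53RE-bla cells, 4,000/well, pre-incubated 5 h, then given compounds plus rat liver microsomes (0.5 mg/mL final) and NADPH (0.5 mg/mL final). Incubation 16 h at 37 C; beta-lactamase reporter read by LiveBLAzer fluorescence after 2 h at room temperature.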

[8] = p53 small molecule agonists, cell-based qHTS assay with human liver microsomes: qHTS cell viability counter screen (AID 1963579); further: nearly all actives have a fitted effect of over 45% in size; further: potency means the concentration at half of the fitted maximal effect
In short: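 p53RE-bla cells, 4,000/well, dosed 5 hours after plating, with human liver microsomes (0.5 mg/mL final) plus NADPH (0.5 mg/mL final), 16 hours at 37 C. Viability read as CellTiter-Glo luminescence after 30 min at room temperature.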

[9] = p53 small molecule agonists, cell-based qHTS assay: qHTS cell viability counter screen (AID 1963581); further: nearly all actives have a fitted effect of over 45% in size
In short: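 Following 5 h attachment, HCT-116 p53RE-bla cells took up compound for 16 h at 37 C; the reporter was read with B/G FRET substrate (2 h RT), and viability then via CellTiter-Glo ATP luminescence.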

[10] = p53 small molecule agonists, cell-based qHTS assay (AID 1963582; active means well fitted activation curve with a large enough effect in the signal ratio in the repeat runs, not every such curve was filed as active; the % refers to the signal ratio)
In short: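 In this cell-based concentration-response screen, a p53 response element drives beta-lactamase; cells received DMSO-borne compounds after 5 h culture and were incubated a further 16 h before FRET substrate development.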

[11] = biological target: 5-hydroxytryptamine receptor 2A (Homo sapiens) (UniProt P28223); assay: 5-hydroxytryptamine receptor 2A (HTR2A) small molecule antagonists, cell-based qHTS assay (AID 1963586); further: nearly all actives have a fitted effect of over 45% in size
In short: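 Antagonist-mode intracellular calcium assay: DOI (4 nM) added after 5 min compound pre-incubation at room temperature to dye-loaded HTR2A-CHO cells. Fluorescence followed for 3 min, sampled every second.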

[12] = biological target: 5-hydroxytryptamine receptor 2A (Homo sapiens) (UniProt P28223); assay: 5-hydroxytryptamine receptor 2A (HTR2A) small molecule agonists, cell-based qHTS assay (AID 1963587); further: nearly all actives have a fitted effect of over 30% in size
In short: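 HTR2A-CHO cells, plated 18 h at 37 C/5% CO2, dye-loaded 1 h at 37 C; compounds in DMSO added by pin tool (agonist mode). Intracellular calcium flux read as kinetic fluorescence on FDSS over 2 min at 1 s intervals.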

[13] = biological target: Muscarinic acetylcholine receptor M1 (Homo sapiens) (UniProt P11229); assay: Cholinergic receptor muscarinic 1 (CHRM1) small molecule antagonists, cell-based qHTS assay (AID 1963588); further: nearly all actives have a fitted effect of over 40% in size; further: potency means the concentration at half of the fitted maximal effect
In short: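 CHRM1-CHO calcium-flux assay, antagonist mode. Cells were seeded 18 h, dye-loaded 1 h at 37 C and given compound for 5 min at RT, then acetylcholine was added at 50nM. FDSS fluorescence was read 3 min; 15 concentrations, three runs.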

[14] = biological target: Muscarinic acetylcholine receptor M1 (Homo sapiens) (UniProt P11229); assay: Cholinergic receptor muscarinic 1 (CHRM1) small molecule agonists, cell-based qHTS assay (AID 1963589); further: nearly all actives have a fitted effect of over 35% in size
In short: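 Measures agonist-induced intracellular calcium rise. Stable human CHRM1 CHO line, 1 h dye load at 37 C, compounds from DMSO, kinetic fluorescence read.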

[15] = cAMP Responsive Elements (CRE) small molecule agonists, cell-based qHTS assay (AID 1963590)
In short: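 A CRE-responsive beta-lactamase reporter in HEK 293T cells was used. Treatment ran 3 h at 37 C; detection used LiveBLAzer B/G FRET substrate for 2 h at room temperature.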

[16] = cAMP Responsive Elements (CRE) small molecule antagonists, cell-based qHTS assay (AID 1963591; active means well fitted inhibition curve with a large enough effect in the signal ratio in the repeat runs, not every such curve was filed as active; the % refers to the signal ratio; further: potency means the concentration at half of the fitted maximal effect)
In short: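 HEK293T cells carrying a CRE-driven beta-lactamase reporter receive compound and NKH477 (0.25 uM final) for 3 h. Fluorescence from LiveBLAzer B/G FRET substrate is read after 2 h at room temperature.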

[17] = biological target: Beta-2 adrenergic receptor (Homo sapiens) (UniProt P07550); assay: Adrenergic beta2 receptor (ADRB2) small molecule antagonists, cell-based qHTS assay (AID 1963592); further: series mostly up to about 92 µM; nearly all actives have a fitted effect of over 50% in size
In short: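 Cells (CHO, stable ADRB2 overexpression) incubated 18-20hr at 37C; compounds added from DMSO; agonist mix (1nM isoproterenol, 100uM IBMX, 25uM Ro-20-1724) added; 0.5hr RT; d2-cAMP and anti-cAMP-cryptate added; 1hr RT; 665/615 nm read.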

[18] = biological target: D(2) dopamine receptor (Homo sapiens) (UniProt P14416); assay: Dopamine D2 receptor (DRD2) small molecule agonists, cell-based qHTS assay (AID 1963594); further: nearly all actives have a fitted effect of over 35% in size
In short: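 HEK293 cells stably expressing DRD2 were cultured 24 h at 37 C, then given Ro20-1724 (0.1 mM final) and compounds for 10 min at room temperature. NKH477 (200nM) was then added for 30 min. cAMP was read by HTRF.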

[19] = biological target: D(2) dopamine receptor (Homo sapiens) (UniProt P14416); assay: Dopamine D2 receptor (DRD2) small molecule antagonists, cell-based qHTS assay (AID 1963595; active means well fitted inhibition curve with a large enough effect in the signal ratio in the repeat runs, with a control signal flat; the % refers to the signal ratio)
In short: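 Antagonist mode in DRD2-HEK293 cells: after compound addition with 0.1 mM Ro20-1724, cells received quinpirole (12 nM) and NKH477 (200 nM) for 30 min at room temperature; HTRF cAMP read after 1 h detection.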

[20] = p53 small molecule agonists, cell-based qHTS assay with rat liver microsomes: qHTS cell viability counter screen (AID 1963580); further: nearly all actives have a fitted effect of over 45% in size
In short: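 In HCT-116 cells carrying a p53 response element-bla reporter, compounds were metabolically activated in situ by rat liver microsomes with NADPH over 16 h. Cell ATP content then served as the cytotoxicity measure.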

Measured: Potency

D(2) dopamine receptor (Homo sapiens), sequence (P14416 whole entry, looked up): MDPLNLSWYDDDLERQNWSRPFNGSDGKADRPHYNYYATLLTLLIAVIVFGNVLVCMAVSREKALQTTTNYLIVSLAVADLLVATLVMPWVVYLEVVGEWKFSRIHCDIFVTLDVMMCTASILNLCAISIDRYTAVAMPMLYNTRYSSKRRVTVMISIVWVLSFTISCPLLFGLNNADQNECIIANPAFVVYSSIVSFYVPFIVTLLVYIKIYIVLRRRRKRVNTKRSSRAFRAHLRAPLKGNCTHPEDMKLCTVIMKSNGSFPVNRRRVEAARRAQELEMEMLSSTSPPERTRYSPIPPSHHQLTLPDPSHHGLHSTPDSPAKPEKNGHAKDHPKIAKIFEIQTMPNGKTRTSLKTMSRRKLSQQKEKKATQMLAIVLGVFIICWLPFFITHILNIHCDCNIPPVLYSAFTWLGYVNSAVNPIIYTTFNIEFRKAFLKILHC
Muscarinic acetylcholine receptor M1 (Homo sapiens), sequence (P11229 whole entry, looked up): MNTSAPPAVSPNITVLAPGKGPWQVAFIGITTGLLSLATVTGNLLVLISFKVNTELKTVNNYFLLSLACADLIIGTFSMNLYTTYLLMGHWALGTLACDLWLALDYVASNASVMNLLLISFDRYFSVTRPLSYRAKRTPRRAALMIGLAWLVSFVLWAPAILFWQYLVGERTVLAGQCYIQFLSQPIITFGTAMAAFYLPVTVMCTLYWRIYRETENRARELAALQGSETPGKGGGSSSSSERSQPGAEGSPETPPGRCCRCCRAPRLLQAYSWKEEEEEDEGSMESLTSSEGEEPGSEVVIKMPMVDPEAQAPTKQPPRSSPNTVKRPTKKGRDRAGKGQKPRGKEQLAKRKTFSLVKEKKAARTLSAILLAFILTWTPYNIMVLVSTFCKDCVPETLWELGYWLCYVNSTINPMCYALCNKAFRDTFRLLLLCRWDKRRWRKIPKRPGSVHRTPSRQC
Gonadotropin-releasing hormone receptor (Homo sapiens), sequence (P30968 whole entry, looked up): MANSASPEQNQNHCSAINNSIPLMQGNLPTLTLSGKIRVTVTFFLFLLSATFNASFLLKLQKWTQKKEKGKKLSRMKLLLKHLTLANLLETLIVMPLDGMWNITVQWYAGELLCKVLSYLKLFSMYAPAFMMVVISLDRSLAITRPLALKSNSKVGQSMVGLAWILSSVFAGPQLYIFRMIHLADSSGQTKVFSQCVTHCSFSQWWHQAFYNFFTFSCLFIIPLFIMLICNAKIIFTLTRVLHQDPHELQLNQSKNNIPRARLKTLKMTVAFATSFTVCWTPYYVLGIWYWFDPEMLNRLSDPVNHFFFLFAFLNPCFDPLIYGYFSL
Beta-2 adrenergic receptor (Homo sapiens), sequence (P07550 whole entry, looked up): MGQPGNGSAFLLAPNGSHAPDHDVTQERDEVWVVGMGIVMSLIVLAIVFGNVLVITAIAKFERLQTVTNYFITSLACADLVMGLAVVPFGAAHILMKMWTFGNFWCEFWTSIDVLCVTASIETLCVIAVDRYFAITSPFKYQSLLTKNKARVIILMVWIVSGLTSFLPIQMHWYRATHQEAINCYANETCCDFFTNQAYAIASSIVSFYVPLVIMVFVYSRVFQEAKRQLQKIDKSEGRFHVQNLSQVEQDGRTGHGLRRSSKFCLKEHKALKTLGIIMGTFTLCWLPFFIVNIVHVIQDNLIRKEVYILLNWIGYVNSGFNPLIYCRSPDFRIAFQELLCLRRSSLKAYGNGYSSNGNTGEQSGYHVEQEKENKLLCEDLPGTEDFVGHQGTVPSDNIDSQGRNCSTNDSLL
KiSS-1 receptor (Homo sapiens), sequence (Q969F8 whole entry, looked up): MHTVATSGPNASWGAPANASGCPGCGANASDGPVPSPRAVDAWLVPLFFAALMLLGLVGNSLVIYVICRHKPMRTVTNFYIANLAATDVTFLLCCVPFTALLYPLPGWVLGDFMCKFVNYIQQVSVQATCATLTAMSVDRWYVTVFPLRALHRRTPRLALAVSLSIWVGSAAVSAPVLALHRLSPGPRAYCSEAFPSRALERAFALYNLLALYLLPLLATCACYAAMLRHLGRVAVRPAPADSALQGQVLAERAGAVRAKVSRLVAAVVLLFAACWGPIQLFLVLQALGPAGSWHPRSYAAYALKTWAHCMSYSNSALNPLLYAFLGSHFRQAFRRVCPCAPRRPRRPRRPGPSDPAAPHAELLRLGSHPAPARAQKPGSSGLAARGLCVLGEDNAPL
5-hydroxytryptamine receptor 2A (Homo sapiens), sequence (P28223 whole entry, looked up): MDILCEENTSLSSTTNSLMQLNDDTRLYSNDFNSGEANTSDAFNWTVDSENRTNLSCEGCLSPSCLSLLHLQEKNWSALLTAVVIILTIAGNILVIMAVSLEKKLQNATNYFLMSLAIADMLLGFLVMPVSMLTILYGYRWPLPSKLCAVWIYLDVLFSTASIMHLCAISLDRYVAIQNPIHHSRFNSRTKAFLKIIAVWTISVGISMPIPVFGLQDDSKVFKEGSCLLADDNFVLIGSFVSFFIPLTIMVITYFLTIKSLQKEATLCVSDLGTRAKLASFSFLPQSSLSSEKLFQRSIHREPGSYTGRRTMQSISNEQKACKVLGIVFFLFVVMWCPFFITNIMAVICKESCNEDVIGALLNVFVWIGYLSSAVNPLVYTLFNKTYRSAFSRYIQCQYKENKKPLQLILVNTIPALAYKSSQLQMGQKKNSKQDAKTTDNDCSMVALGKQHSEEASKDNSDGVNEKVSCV

CON(C)C(=O)Nc1ccc(Br)cc1
not listed: [20]
inactive: all other assays above

O=c1[nH]c2cc(Cl)ccc2n1C1CCNCC1
not listed: [8] | [17]
inactive: all other assays above

CC(CCc1ccccc1)NC(C)C(O)c1ccc(O)cc1 (centres undefined)
not listed: [9] | [13] | [17] | [19] | [20]
inactive: all other assays above

CN(C)c1ccc(N)cc1
active: [1] 29.9 µM | [2] 8.42 µM | [8] 35.5 µM
not listed: [13] | [15] | [17] | [18] | [19] | [20]
inactive: all other assays above

ClCc1ccc(Cl)cc1Cl
not listed: [8] | [10]
inactive: all other assays above

C[N+]1(C)[C@@H]2CC[C@H]1CC(OC(=O)C(CO)c1ccccc1)C2 (some centres undefined)
not listed: [10] | [13] | [15] | [20]
inactive: all other assays above

ClP(Cl)(Cl)(Cl)Cl
not listed: [20]
inactive: all other assays above

N#C/C=C/c1ccccc1
not listed: [8] | [10] | [14]
inactive: all other assays above

O=C(O)c1cc(I)cc(I)c1I
not listed: [8] | [10] | [15] | [16] | [18]
inactive: all other assays above

CN1[C@@H]2CC[C@H]1CC(O)C2 (some centres undefined)
not listed: [9] | [20]
inactive: all other assays above

NCC1(CC(=O)O)CCCCC1
not listed: [8] | [11] | [12] | [13] | [14]
inactive: all other assays above

OC(c1ccccc1)(c1ccccc1)C1CCNCC1
active: [13] 4.6 µM
not listed: [8] | [11]
inactive: all other assays above

C=CC(=O)OCCN(C)C
not listed: [8] | [11]
inactive: all other assays above

CC1(c2ccc(Oc3ccccc3)cc2)OC(=O)N(Nc2ccccc2)C1=O (centres undefined)
active: [1] 27.5 µM | [13] 5.33 µM | [16] 61.5 µM
not listed: [11] | [17] | [20]
inactive: all other assays above

C[C@@H]1CC2=CC(=O)CC[C@@H]2[C@H]2CC[C@@]3(C)[C@@H](CC[C@]3(C)O)[C@@H]21
not listed: [8] | [15] | [16]
inactive: all other assays above
